PubChem BioAssay (NCI)
Compounds without any hit were thinned out: in the full panel of roughly 83,000, 20% have a hit.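 Growth was measured after 48 h exposure to one concentration of compound in 96-well plates. Values under 10 count as active.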 Activity calls are given as the source filed them.

These molecules were tested on SN12C renal (assay: NCI-60 one-dose screen, 48 h (100 = growth as untreated, 0 = no growth, -100 = all killed)). Conditions: 10 µM unless noted.

Row | SMILES | growth
1 | Nc1nc(N)c2c(n1)NC(c1ccc3c(c1)OCO3)CC(c1cccc(Nc3ccncc3)c1)=N2 (stereo not given) | 94.6% (inactive)
2 | CCCCCCCC/C=C\CCCCCCCCOc1ccc(CC(=O)NCC[N+]2(C)CCCC2)cc1 | 42.5% (inactive)
3 | Cn1cc(-c2csc(-c3cn(CCO)c4ccc(F)cc34)n2)c2cccnc21 | 73.2% (inactive)
4 | CCOC(=O)C1=CCC(n2cc(F)c(=O)[nH]c2=O)O1 (stereo not given) | 104% (inactive)
5 | CC1(C)CC[C@]2(CO)CC[C@]3(C)C(=CC[C@@H]4[C@@]5(C)CCNCC(C)(C)[C@@H]5CC[C@]43C)[C@@H]2C1 | 80.5% (inactive)
6 | O=C(CN1C(=O)NC2NC(=O)NC21)N/N=C/c1cccc([N+](=O)[O-])c1 (stereo not given) | 96.5% (inactive)
7 | [2H]C([2H])([2H])Oc1ccc(/C=C/C(=O)/C=C(O)/C=C/c2ccc(OC([2H])([2H])[2H])c(OC([2H])([2H])[2H])c2)cc1OC([2H])([2H])[2H] | 28.3% (inactive)
8 | Cc1nn(C)c2ncnc(Nc3ccccc3Br)c12 | 98.8% (inactive)
9 | COc1cc(NC(=O)c2cncnc2Nc2ccc3c(ccn3Cc3cccc(F)c3)c2)cc(OC)c1 | 67.4% (inactive)
10 | C=C1CC[C@@H]2[C@](C)(COC(C)=O)[C@H](OC(C)=O)CC[C@@]2(C)[C@@H]1CC(Nc1ccc(S(=O)(=O)Nc2nccc(C)n2)cc1)C1=CCOC1=O (stereo not given in full) | 25.1% (inactive)
11 | Cc1nc2c(c(-c3ccccc3)n1)Cc1c(ccc3ccccc13)O2 | 102% (inactive)
12 | CCCc1cc(CCC)n2nc(N)nc2n1 | 101% (inactive)
13 | Clc1ccc(C2=Nn3c(nnc3-c3cc(Cl)cc(Cl)c3Cl)SC2)cc1 | 88.4% (inactive)
14 | CCN(CC)CCN1C(=O)c2c(c(C)c3c(oc4cc(OC)ccc43)c2C)C1=O | 32.2% (inactive)
15 | O=C1c2cccnc2C(=O)c2c1c(C(=O)OCCCN1CCOCC1)c1ccccn21 | -19.3% (active)
16 | CCCCN(CCC#N)C(N)=O | 106% (inactive)
17 | O=C(OCC(O)(CO)C(=O)NC12CC3CC(CC(C3)C1)C2)c1ccc(Cl)cc1 (stereo not given) | 100% (inactive)
18 | CC1(C)C2=C(C(=O)N1Cc1ccccc1)C(c1ccco1)N(C(=O)C1CCC1)CCN2 (stereo not given) | 93.4% (inactive)
19 | CN1CC(c2ccccc2)C(C(=O)c2ccc(Br)cc2)C12C(=O)Nc1ccccc12 (stereo not given) | 94.5% (inactive)
20 | Nc1ncc(-c2ccc3ncnc(N4CCc5cc(F)c(Cl)cc54)c3c2)cn1 | 26% (inactive)
21 | CCCCCN(CCCCC)CC(O)c1c(Cl)ccc2ccccc12 (stereo not given) | 70.2% (inactive)
22 | CNC(=O)c1cc(Oc2ccc3nc(NC(=O)NC(C)C)sc3c2)ccn1 | 86.3% (inactive)
23 | Nc1ccc(Cl)c2c(=O)c3ccccc3[nH]c12 | 89.2% (inactive)
24 | CNC(=O)c1cc(Oc2cccc3nc(NC(=O)Nc4ccc(F)cc4F)ccc23)ccn1 | 10.6% (inactive)
25 | N#Cc1c(-c2ccc(F)cc2)cc(-c2cccc(Cl)c2)[nH]c1=O | 60.3% (inactive)

The molecules below were run on UO-31 renal in the same assay as above. Conditions: 10 µM unless noted.

Row | SMILES | growth
26 | COc1ccccc1/C=C/C1=C(C)CCC(c2ccccc2OC)C1C (stereo not given) | 4.1% (active)
27 | COc1cc(OCc2cccc(-c3ccc4c(c3)OCCO4)c2C)cc(OC)c1C=O | 51% (inactive)
28 | COc1ccccc1-c1nc2ccc3[nH]ncc3c2c2c1CCCC2 | 36.3% (inactive)
29 | CC(=O)OCCOc1cc(Cl)c(Cl)cc1Cl | 89.1% (inactive)
30 | CC1(C)CC(=O)C2=C(C1)OC(C(=O)c1ccccc1)C2c1cccc(Oc2ccccc2)c1 (stereo not given) | 15.6% (inactive)
31 | CC1OC(C(=O)N2CCN(CCO)CC2)CC1COC1CCCCC1 (stereo not given) | 70.4% [50 µM] (inactive)
32 | COc1ccccc1NC(=O)n1c(=O)cc(C)c2ccc(O)cc21 | 88.6% (inactive)
33 | COc1ccc2c(c1)C(c1c[nH]c3ccccc13)(c1c[nH]c3ccccc13)CCO2 | 26.1% (inactive)
34 | CC(C)(C)n1cc(-c2ccnc(NCCNS(=O)(=O)c3cccc4ccccc34)c2)c(-c2cccc(O)c2)n1 | 70.2% (inactive)
35 | COc1cc(C2=Nc3c(N)nc(N)nc3NC(c3cccc(Nc4ccnc5cc(C(F)(F)F)ccc45)c3)C2)cc(OC)c1OC (stereo not given) | 51.8% (inactive)
36 | Nc1nc(=O)n([C@H]2CC=C(CO)O2)cc1F | 91.5% (inactive)
37 | CS(=O)(=O)c1ccc(/C(=N/NC(N)=S)c2ccc(F)cc2)cc1 | 71.1% (inactive)
38 | O=c1n(C2OC(CO)C(O)C2O)ccc2nccn12 (stereo not given) | 99.8% (inactive)
39 | Cc1c(N2CCCCC2)[nH]c2ccccc12 | 125% (inactive)
40 | O=C1CCc2c(sc3[nH]c(=S)n(-c4cc(C(F)(F)F)cc(C(F)(F)F)c4)c(=O)c23)C1 | -57.5% (active)
41 | Nc1nc(N)c2c(n1)NC(c1ccc3c(c1)OCO3)CC(c1cccc(Nc3ccncc3)c1)=N2 (stereo not given) | 96.1% (inactive)
42 | CCCCCCCC/C=C\CCCCCCCCOc1ccc(CC(=O)NCC[N+]2(C)CCCC2)cc1 | 93.3% (inactive)
43 | Cn1cc(-c2csc(-c3cn(CCO)c4ccc(F)cc34)n2)c2cccnc21 | 70.7% (inactive)
44 | CCOC(=O)C1=CCC(n2cc(F)c(=O)[nH]c2=O)O1 (stereo not given) | 87.8% (inactive)
45 | CC1(C)CC[C@]2(CO)CC[C@]3(C)C(=CC[C@@H]4[C@@]5(C)CCNCC(C)(C)[C@@H]5CC[C@]43C)[C@@H]2C1 | 75.3% (inactive)

Row | SMILES | growth
46 | O=C(CN1C(=O)NC2NC(=O)NC21)N/N=C/c1cccc([N+](=O)[O-])c1 (stereo not given) | 88.4% (inactive)
47 | [2H]C([2H])([2H])Oc1ccc(/C=C/C(=O)/C=C(O)/C=C/c2ccc(OC([2H])([2H])[2H])c(OC([2H])([2H])[2H])c2)cc1OC([2H])([2H])[2H] | 11.4% (inactive)
48 | Cc1nn(C)c2ncnc(Nc3ccccc3Br)c12 | 96.8% (inactive)
49 | COc1cc(NC(=O)c2cncnc2Nc2ccc3c(ccn3Cc3cccc(F)c3)c2)cc(OC)c1 | 37.9% (inactive)
50 | C=C1CC[C@@H]2[C@](C)(COC(C)=O)[C@H](OC(C)=O)CC[C@@]2(C)[C@@H]1CC(Nc1ccc(S(=O)(=O)Nc2nccc(C)n2)cc1)C1=CCOC1=O (stereo not given in full) | 33.4% (inactive)
51 | Cc1nc2c(c(-c3ccccc3)n1)Cc1c(ccc3ccccc13)O2 | 69.8% (inactive)
52 | CCCc1cc(CCC)n2nc(N)nc2n1 | 129% (inactive)
53 | Clc1ccc(C2=Nn3c(nnc3-c3cc(Cl)cc(Cl)c3Cl)SC2)cc1 | 51.6% (inactive)
54 | CCN(CC)CCN1C(=O)c2c(c(C)c3c(oc4cc(OC)ccc43)c2C)C1=O | -43.7% (active)
55 | O=C1c2cccnc2C(=O)c2c1c(C(=O)OCCCN1CCOCC1)c1ccccn21 | -42.6% (active)
56 | CCCCN(CCC#N)C(N)=O | 98.4% (inactive)
57 | O=C(OCC(O)(CO)C(=O)NC12CC3CC(CC(C3)C1)C2)c1ccc(Cl)cc1 (stereo not given) | 82.6% (inactive)
58 | CC1(C)C2=C(C(=O)N1Cc1ccccc1)C(c1ccco1)N(C(=O)C1CCC1)CCN2 (stereo not given) | 90.5% (inactive)
59 | CN1CC(c2ccccc2)C(C(=O)c2ccc(Br)cc2)C12C(=O)Nc1ccccc12 (stereo not given) | 65.9% (inactive)
60 | Nc1ncc(-c2ccc3ncnc(N4CCc5cc(F)c(Cl)cc54)c3c2)cn1 | 14.4% (inactive)
61 | CCCCCN(CCCCC)CC(O)c1c(Cl)ccc2ccccc12 (stereo not given) | 37.2% (inactive)
62 | CNC(=O)c1cc(Oc2ccc3nc(NC(=O)NC(C)C)sc3c2)ccn1 | 79.2% (inactive)
63 | Nc1ccc(Cl)c2c(=O)c3ccccc3[nH]c12 | 65.1% (inactive)
64 | CNC(=O)c1cc(Oc2cccc3nc(NC(=O)Nc4ccc(F)cc4F)ccc23)ccn1 | 10.4% (inactive)
65 | N#Cc1c(-c2ccc(F)cc2)cc(-c2cccc(Cl)c2)[nH]c1=O | 54.3% (inactive)
